Data taken from the supplement of paper PMC6555819.

Experiments:
Assay in all cases: PBM binding z-score (relative to random genomic background probes); higher = stronger binding; sequences stand for … in GC…GCGATTGACAGCGTAGAATGAAGG
[1] = tested on: PPARg:RXRa DBDmut IVT, anti-RXR (DBD mutation: RXRa K156A/R161A, NR concentration 270 nM, RXRa partner concentration 90 nM)
Outline: (§1)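 Binding z-scores were set against random background probes. The data came from custom Agilent 4×180K protein-binding microarrays carrying double-stranded probes with 34-nt variable regions, incubated 1 h with ligand-free nuclear receptor dimers. Partner-specific antibodies detected binding, and scanned fluorescence was regression-normalized.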

[2] = tested on: PPARg:RXRa IVT, anti-PPARg (NR concentration 270 nM, RXRa partner concentration 90 nM)
Outline: as §1

[3] = tested on: PPARg DBDmut:RXRa IVT, anti-PPARg (DBD mutation: PPARg1 K132A/R137A, NR concentration 270 nM, RXRa partner concentration 90 nM)
Outline: as §1

[4] = tested on: PPARg DBDmut IVT, anti-PPARg (DBD mutation: PPARg1 K132A/R137A, NR concentration 270 nM)
Outline: as §1

[5] = tested on: PPARg homodimer (NR concentration 180 nM)
Outline: as §1

[6] = tested on: PXR:RXRa (NR concentration 270 nM, RXRa partner concentration 90 nM)
Outline: as §1

[7] = tested on: PXR homodimer (NR concentration 270 nM)
Outline: as §1

[8] = tested on: RARa:RXR (NR concentration 270 nM, RXRa partner concentration 90 nM)
Outline: as §1

[9] = tested on: RARa homodimer (NR concentration 270 nM)
Outline: as §1

[10] = tested on: RARb:RXRa (NR concentration 270 nM, RXRa partner concentration 90 nM)
Outline: as §1

[11] = tested on: RARb homodimer (NR concentration 270 nM)
Outline: as §1

[12] = tested on: RARg:RXRa (NR concentration 270 nM, RXRa partner concentration 90 nM)
Outline: as §1

[13] = tested on: RARg homodimer (NR concentration 270 nM)
Outline: as §1

[14] = tested on: RXRa DBDmut IVT, anti-RXR (DBD mutation: RXRa K156A/R161A, NR concentration 90 nM)
Outline: as §1

[15] = tested on: RXRa homodimer (NR concentration 180 nM)
Outline: as §1

[16] = tested on: THRa:RXRa (NR concentration 90 nM, RXRa partner concentration 90 nM)
Outline: as §1

[17] = tested on: THRa homodimer (NR concentration 90 nM)
Outline: as §1

[18] = tested on: VDR homodimer (NR concentration 270 nM)
Outline: as §1

Row | Sequence | PBM binding z-score [1] | PBM binding z-score [2] | PBM binding z-score [3] | PBM binding z-score [4] | PBM binding z-score [5] | PBM binding z-score [6] | PBM binding z-score [7] | PBM binding z-score [8] | PBM binding z-score [9] | PBM binding z-score [10] | PBM binding z-score [11] | PBM binding z-score [12] | PBM binding z-score [13] | PBM binding z-score [14] | PBM binding z-score [15] | PBM binding z-score [16] | PBM binding z-score [17] | PBM binding z-score [18]
1 | ATATGTAGGTTAACGGGTCATTCAGTTTGCGCAT | 8.01 | 7.92 | 2.68 | 1.82 | 2.04 | 3.26 | 3.42 | 3.42 | 1.02 | 2.54 | 2.84 | 3.21 | 2.62 | 1.46 | 3.46 | 2.27 | 0.71 | 2.56
2 | CGAACGAGGGTATGAGTTGATAGCAAATGCCGAT | 0.876 | 0.397 | 0.137 | 0.369 | -0.383 | -0.238 | 0.0824 | -0.307 | 0.157 | 0.117 | -0.208 | 0.124 | 0.248 | 0.658 | 0.0632 | -0.183 | -0.485 | 0.345
3 | CCTAGGAGGCCAATCTGGGTCACTCAAGGCTTGA | 4.15 | 5.21 | -0.00134 | -1.3 | 0.591 | 1.97 | -0.291 | 1.64 | -0.236 | 1.94 | 2.69 | 1.66 | 2.12 | -0.07 | 1.19 | 4.21 | 0.462 | 0.0459
4 | ACTTACGGGTCAACGTGGTTATAGCACGCGTATA | 3.4 | 3.77 | 1.64 | 1.34 | 2.74 | 3.45 | 0.0483 | 4.28 | 1.23 | 4.02 | 3.03 | 5.25 | 5.16 | 2.08 | 6.28 | 2.64 | 0.124 | 1.18
5 | ATCGTAAGGTCGAGGTGAGTATAGAGAAAGGGAA | -0.153 | 1.72 | 1.12 | 1.14 | 1.07 | 1.68 | 0.189 | 2.17 | 0.395 | 3.22 | 2.13 | 3 | 3.23 | 1.49 | 2.55 | 3.43 | 2.18 | 0.892
6 | ATATGTGGGTTAGCTGGGGTCATTCAGACTAGGC | 6.16 | 5.6 | 3.15 | 2.88 | 3.21 | 6.47 | 6.39 | 5.9 | 1.64 | 2.96 | 3.54 | 3.97 | 2.93 | 2.16 | 5.59 | 5 | 3.84 | 5.73
7 | TCTATTAGGTGATTAGGGCAACCGAAACAGCGGA | 4.87 | 4.81 | 2.12 | 1.04 | 0.876 | 0.422 | 0.211 | 0.593 | 0.993 | 1.37 | 1.1 | 1.09 | 1.02 | 0.665 | 0.927 | 1.24 | 0.68 | 0.277
8 | CCTATTAGTCGACCATAAGGGCAACCGAAGCTCG | 0.311 | -0.00504 | 0.93 | -1.02 | 0.749 | 0.26 | 0.25 | 0.415 | 0.709 | 1.24 | 1.55 | 0.761 | 0.875 | 0.45 | 0.505 | 1.33 | 0.896 | 0.533
9 | TCAGAAAGGTGAAGGTAACTCAGGTACGCAGTCG | 4.06 | 2.93 | 0.125 | 0.136 | 0.958 | 1.12 | 0.164 | 1.88 | 0.504 | 3.25 | 2.08 | 2.32 | 2.52 | 1.64 | 2.41 | 2.01 | 0.472 | 0.477
10 | ACTAGTTGGTCAGCTGAGGTCACACATAATTCGG | 1.85 | 2.53 | 0.818 | 1.05 | 2.38 | 5.42 | 1.87 | 4.34 | 1.21 | 3.51 | 4.45 | 4.1 | 4.13 | 1.13 | 3.93 | 4.88 | 5.2 | 3.19
11 | GCTCGGAGGACAAGGTCAGATCTTTGTCCGTAGA | -0.309 | 0.755 | -0.782 | -0.686 | 0.86 | 1.87 | -0.322 | 2.22 | -0.579 | 3.52 | 3.06 | 3.19 | 3.28 | 0.628 | 2.46 | 3.17 | 1.58 | 0.872
12 | CAAACTAGGTCAAGAGGTCAAAGACCGCTTCCCG | 8.33 | 8.34 | 1.4 | 0.266 | 5.54 | 5.94 | 1.78 | 7.58 | 1.89 | 5.61 | 5.76 | 8.18 | 7.8 | 2.18 | 8.47 | 4.39 | 2.18 | 3.76
13 | GGAACGATGGCAAGTTGATAGCAGAGTTTGATGG | 0.0538 | -0.751 | -1.07 | -0.527 | -1.16 | -0.323 | -0.221 | -0.504 | -0.494 | -0.496 | -0.624 | -0.353 | -0.158 | -0.0368 | -0.123 | -0.797 | -0.814 | 0.0604
14 | CCGGACAGGTGAGAAGGTAACTCAGCCTCGATTA | 1.04 | 0.612 | -0.39 | -1.64 | 0.569 | -0.415 | -0.227 | -0.262 | 0.0296 | 0.711 | 0.613 | 0.4 | 0.787 | -0.0237 | 0.117 | 0.16 | 0.35 | -0.222
15 | CCTTACGGGTCACACCAGGTTATAGCATCGGAGT | 2.98 | 4.37 | 0.627 | -0.128 | 2.63 | 5.3 | 0.565 | 5.06 | 1.44 | 4.06 | 3.26 | 4.99 | 4.64 | 1.32 | 5.18 | 5.22 | 0.963 | 1.61
16 | ATCGAAAGGTCGAGAGGTGAGTATACAGAAAGGC | -0.201 | 1.82 | 0.777 | 0.861 | 2.03 | 2.69 | -0.031 | 3.73 | 0.105 | 3.88 | 3 | 4.69 | 4.09 | 0.518 | 4.53 | 2.37 | -0.0205 | 0.542
